Inconclusive results are not listed. The source made the active and inactive calls.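 How the source made its calls, unless noted: active means viability loss from added drug above about 55%, and viability with drug at most 40%, in both replicates (limit read from the data, passing the limit was not always enough); inconclusive means both conditions met in only one replicate; inactive means neither replicate meets both conditions.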

Test [1] in a line: HUVEC growth inhibition – cell-based, human, primary screen (AID 575;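 active means viability at or below 30% in both replicate assays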;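 further: 100% = median of untreated cell wells with 0.1% DMSO on each plate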). The conditions noted are these: HUVEC proliferation, CellTiter-Glo luminescence, 72 h; at 10 µM; stronger effect = lower value. (In ATP-based viability assays light output follows the ATP content of the culture.)
Test [2] in a line: H69AR cell proliferation blockers – human, duplicate replicates, primary screen (AID 580;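 active means viability at or under a set limit in both replicates, limit being median viability minus 3 SD, cut at about 48% in these data, passing the limit was not always enough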;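 further: 100% = mean luminescence of untreated wells and 0% = no signal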). The conditions noted are these: H69AR lung tumor cells viability, ATP luminescence, 72 h; at 10 µM; stronger effect = lower value.
The nature of test [3]: MRP1 drug-resistance reversers in H69AR cells – cell-based, doxorubicin co-treatment, pilot screen (AID 601). The conditions noted are these: CellTiter-Glo, 72 h, at 10 µM; for differential viability (reversal): stronger effect = higher value.
Test [4] in a line: yeast transport mutant growth inhibition pilot in 384-well plates, post-Golgi transport modulator project (AID 636; in the data active means inhibition above about 31%). The conditions noted are these: absorbance 615 nm, about 18 h, stronger effect = higher value.
Test [5] in a line: growth suppression of yeast trafficking mutant, preliminary HTS, modulators of trafficking downstream of Golgi apparatus project, 1536-format plate, OD 615 nm (AID 637; in the data active means inhibition above about 30%). The conditions noted are these: yeast transport mutant growth, absorbance 615 nm, 18 h; stronger effect = higher value.
Test [6] can be described thus: S. cerevisiae growth inhibition in permissive medium (OD615), pilot counter-assay for S. cerevisiae lifespan shortening project, permissive growth control (AID 705;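 active means growth inhibition above 25% in both replicates, a cutoff set 3 SD above the mean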). The conditions noted are these: OD615, 24 h, at 10 µM, stronger effect = higher value.
Test [7] is described as follows: S. cerevisiae growth inhibition in restrictive medium, OD615, pilot screen, restrictive growth control, yeast lifespan reduction project (AID 706;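 active means growth inhibition above a set limit, 3 SD over mean compound inhibition, in both replicates, cut at about 43% in these data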;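 further: modified DeaD lifespan yeast strain shifted to restrictive glucose medium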). The conditions noted are these: OD615, 48 h, at 10 µM, stronger effect = higher value.
Test [8] can be described thus: doxorubicin toxicity protection in MRP-1 cells – H69AR cells, CellTiter-Glo, duplicate, MRP-1 activator project, pilot screen (AID 807;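 active means viability increase at or above a cutoff of the median across tested compounds plus 3 SD, cut at about 8.5% in these data, passing the limit was not always enough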;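 further: compound pretreatment 18-22 h then 72 h combined with doxorubicin; 0% = doxorubicin alone and 100% = vehicle without doxorubicin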). The conditions noted are these: H69AR viability with doxorubicin, CellTiter-Glo luminescence; at 10 µM; stronger effect = higher value.
Test [9] is described as follows: viability of HCT116 without oncogenic beta-catenin – human colon tumor cells, pilot screen (AID 823;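 active means cell viability at or below a set limit in both duplicate runs, the limit being the all-compound median minus 4 SD, cut at about 23% in these data, passing the limit was not always enough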;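 further: 0% = wells killed by 20 µM Hyamine and 100% = untreated DMSO cell wells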). The conditions noted are these: HCT116 beta-catenin knockout viability, CellTiter-Glo, 60 h; at 10 µM; stronger effect = lower value.
Test [10] can be described thus: viability of PTEN-null HCT116 cells – cell-based, HCT116 clonal line, CellTiter-Glo, pilot screen (AID 824;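 active means viability at or below 27.92% in each of two runs, the all-compound median minus 4 SD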;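 further: 0% = 20 µM Hyamine control and 100% = vehicle cell control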). The conditions noted are these: HCT116 PTEN-deleted viability, 60 h, at 10 µM, stronger effect = lower value.
Test [11] in a line: RAM pathway blockade in budding yeast – dse1pr::URA3 reporter, 5-FOA selection, pilot screen (AID 869;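 active means inhibition over a set limit, the all-compound mean plus 3 SD, in both replicate runs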;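 further: 0% = DMSO wells with no growth and 100% = 10 µM 1-NA-PP1 with full growth; RAM network block rescues cells from 5-FOA so hits raise OD615 growth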). The conditions noted are these: S. cerevisiae dse1pr::URA3 5-FOA growth, OD615, 2 d; at 10 µM; stronger effect = higher value; strain carries analog-sensitive mutant Cbk1 kinase.
Test [12] in a line: RAM signaling pathway blockade in yeast – S. cerevisiae, Pdr1DBD-CYC8 efflux-inhibited sensitized strain, primary screen (AID 1298;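 active means RAM network inhibition above 8.4% in each of two replicates, 3 SD over the compound average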;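 further: 0% = DMSO untreated cells without growth and 100% = 10 µM 1-NA-PP1 full growth; higher means more yeast growth rescued from 5-FOA killing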). The conditions noted are these: S. cerevisiae cbk1-as DSE1-URA3 strain, 5-FOA growth OD615, 2 d; at 50 µM; stronger effect = higher value.
Setting [13] is: H69AR cells + 2 uM doxorubicin, measured here: viability with 2 uM doxorubicin, stronger effect = lower value.
Where [14] appears, read: H69AR cells, compound alone cytotoxicity.

By viability is commonly meant a read-out of living cells in per cent, often relative to untreated cells. What is called inhibition is the change of the read-out against control, counted positive when it falls. For the molecule `CCCN1CCN(C(=O)c2cn(CC(C)C)c(=O)c3cc(OC)c(OC)cc23)CC1`, the viability in test [1] was 93.1% (inactive); in [2], 78% (inactive); in test [3] (setting [13]), 78.9%; in test [3] (setting [14]), 78%; in test [9], 100% (inactive); in [10], 88.4% (inactive). Moreover, the differential viability (reversal) in [3] (H69AR cells + 2 uM doxorubicin) was -0.945% (inactive). The inhibition in test [4] was -4.74% (inactive); in test [5], 4.92% (inactive); in test [11], 2.42% (inactive). For the same molecule, the growth inhibition was -19.2% (inactive) in [6] and -0.27% (inactive) in test [7]. The viability increase in test [8] is -2.46% (inactive). Further, the RAM network inhibition in [12] was 2.08% (inactive).

As for `CCn1c(CCNC(=O)c2ccc(OC)c(OC)c2)nc2ccccc21`, the viability is 103% (inactive) in [1]; 83.2% (inactive) in test [2]; 76.6% in [3] (setting [13]); 83.2% in [3] (setting [14]); 102% (inactive) in test [9]; 99.2% (inactive) in [10]. In test [3] (H69AR cells + 2 uM doxorubicin), the differential viability (reversal) is 6.54% (inactive). Further, the inhibition in test [4] is -5.92% (inactive); in test [5], -2.22% (inactive); in test [11], 1.87% (inactive). The growth inhibition in test [6] is -10.8% (inactive); in [7] it was -11.1% (inactive). Also, the viability increase in [8] is -2.22% (inactive). Also, in [12], the RAM network inhibition was 4.36% (inactive).

With `O=C(NCCN1CCN(c2ccccc2)CC1)c1ccc(NC(=O)C2CCCO2)cc1` (stereo not drawn), the viability in [1] was 96.9% (inactive); in test [2] it was 108% (inactive); in test [3] (setting [13]), 100%; in test [3] (setting [14]), 108%; in test [9], 95.6% (inactive); in test [10], 101% (inactive). The differential viability (reversal) in [3] (H69AR cells + 2 uM doxorubicin) was 8.13% (inactive). Further, the inhibition in test [4] is -3.82% (inactive); in [5] it was -0.48% (inactive); in test [11], 1.66% (inactive). Also, the figures for the growth inhibition in test [6] and in test [7] were -5.63% (inactive) and -8.76% (inactive), respectively. Moreover, the viability increase in test [8] is -1.13% (inactive). In addition, the RAM network inhibition in test [12] was 2.86% (inactive).

Take `Cc1ccc(C)c(N2C(=O)CN=C2Nc2ccccc2Cl)c1`: the viability was 80.1% (inactive) in test [1]; 100% (inactive) in test [2]; 78.6% in [3] (setting [13]); 100% in test [3] (setting [14]); 91.5% (inactive) in [9]; 94.4% (inactive) in test [10]. Moreover, in [3] (H69AR cells + 2 uM doxorubicin), the differential viability (reversal) was 21.3% (inactive). For the same molecule, the figures for the inhibition in [4], in [5] and in test [11] were -1.95% (inactive), 2.54% (inactive) and 0.715% (inactive), respectively. For the same molecule, the growth inhibition in [6] was -7.25% (inactive); in test [7], -0.67% (inactive). Also, the viability increase in [8] was -0.31% (inactive). Further, in test [12], the RAM network inhibition is -0.52% (inactive).

For `COc1ccccc1NC(=O)N(Cc1ccccc1)c1ccccn1`, the viability was 83.4% (inactive) in [1]; 85.3% (inactive) in [2]; 91.2% in test [3] (setting [13]); 85.3% in [3] (setting [14]); 87% (inactive) in [9]; 88.6% (inactive) in test [10]. In test [3] (H69AR cells + 2 uM doxorubicin), the differential viability (reversal) was -5.91% (inactive). Also, the inhibition in [4] was -5.58% (inactive); in test [5], -4.92% (inactive); in test [11], 2.24% (inactive). Moreover, the values for the growth inhibition in [6] and in test [7] were -9.36% (inactive) and -2.62% (inactive), respectively. Also, the viability increase in test [8] is 0.35% (inactive). Also, the RAM network inhibition in test [12] is 6.47% (inactive).

For the molecule `CCCCC(NC(C)=O)c1nc2ccccc2n1CCC` (stereo not drawn), the viability in [1] was 93.9% (inactive); in test [2], 100% (inactive); in test [3] (setting [13]), 89.7%; in [3] (setting [14]) it was 100%; in test [9], 93.6% (inactive); in [10], 93.3% (inactive). Moreover, the differential viability (reversal) in test [3] (H69AR cells + 2 uM doxorubicin) was 10.6% (inactive). Further, the inhibition in test [4] was 1.32% (inactive); in [5], 7.62% (inactive); in [11], 1.44% (inactive). The growth inhibition in [6] was -5.8% (inactive); in [7] it was -2.95% (inactive). Moreover, the viability increase in test [8] is -0.99% (inactive). In test [12], the RAM network inhibition was -0.69% (inactive).

`COc1ccc(C)cc1NC(=O)CNC(=O)Cn1ccc2ccccc2c1=O`: the viability in test [1] is 112% (inactive); in test [2], 92.8% (inactive); in test [3] (setting [13]), 85.9%; in test [3] (setting [14]), 92.8%; in test [9], 89% (inactive); in test [10], 90.3% (inactive). Moreover, in test [3] (H69AR cells + 2 uM doxorubicin), the differential viability (reversal) is 6.84% (inactive). Also, the inhibition in [4] is -1.18% (inactive); in test [5], 1.59% (inactive); in test [11] it was 1.96% (inactive). Also, the growth inhibition in [6] is -17.2% (inactive); in test [7], -3.23% (inactive). For the same molecule, the viability increase in test [8] is -2.41% (inactive). Besides, the RAM network inhibition in [12] was 5.68% (inactive).

Turning to `N#Cc1nc(-c2ccc(Cl)cc2)oc1NCCc1ccccn1`, the viability in test [1] was 102% (inactive); in test [2] it was 104% (inactive); in test [3] (setting [13]), 96%; in test [3] (setting [14]), 104%; in test [9] it was 97.3% (inactive). Besides, in [3] (H69AR cells + 2 uM doxorubicin), the differential viability (reversal) was 7.66% (inactive). Besides, the results for the inhibition in test [4], in [5] and in test [11] were 0.39% (inactive), 5.4% (inactive) and 1.07% (inactive), respectively. The growth inhibition in [6] is 1% (inactive); in [7] it was 0.83% (inactive). Further, in test [8], the viability increase is -0.49% (inactive). The RAM network inhibition in [12] is 7.29% (inactive).

For `CC(=O)Nc1nc(-c2ccccc2)nc(C)c1C(C)=O`, the viability was 103% (inactive) in [1]; 94.4% (inactive) in [2]; 87.3% in [3] (setting [13]); 94.4% in test [3] (setting [14]); 93.4% (inactive) in test [9]; 99.5% (inactive) in [10]. The differential viability (reversal) in [3] (H69AR cells + 2 uM doxorubicin) is 7.1% (inactive). Besides, the inhibition in test [4] was 0.13% (inactive); in test [5], -2.22% (inactive); in test [11], 0.585% (inactive). Also, the growth inhibition in [6] is -9.85% (inactive); in test [7], -7.77% (inactive). Also, the viability increase in [8] was -0.66% (inactive). In addition, the RAM network inhibition in test [12] was 5.92% (inactive).

In the case of `N#C/C(C(=O)c1ccccc1)=C1/CCCN1`, the viability is 95.8% (inactive) in test [1]; 97.2% (inactive) in [2]; 91.5% in [3] (setting [13]); 97.2% in [3] (setting [14]); 108% (inactive) in [9]; 105% (inactive) in [10]. Besides, in test [3] (H69AR cells + 2 uM doxorubicin), the differential viability (reversal) is 5.69% (inactive). Further, the results for the inhibition in test [4], in test [5] and in test [11] were -1.04% (inactive), 5.08% (inactive) and 1.44% (inactive), respectively. Moreover, the growth inhibition is -10.5% (inactive) in test [6] and -8.62% (inactive) in [7]. Besides, the viability increase in [8] was 2.34% (inactive). In addition, the RAM network inhibition in test [12] is 1.34% (inactive).

In the case of `Cc1ccc(C)c(NC(=O)C2CCC(C)(C(=O)O)C2(C)C)c1` (stereo not drawn), the viability in [1] is 98.8% (inactive); in test [2], 97.8% (inactive); in test [3] (setting [13]), 92.1%; in test [3] (setting [14]), 97.8%; in test [9], 97% (inactive); in [10], 99% (inactive). Moreover, in test [3] (H69AR cells + 2 uM doxorubicin), the differential viability (reversal) was 5.67% (inactive). Besides, the results for the inhibition in [4], in [5] and in test [11] were 2.08% (inactive), -0.79% (inactive) and 0.355% (inactive), respectively. In addition, the values for the growth inhibition in [6] and in test [7] were -12.8% (inactive) and -13.8% (inactive), respectively. For the same molecule, the viability increase in test [8] was -1.13% (inactive). The RAM network inhibition in [12] was 0.93% (inactive).

For the origin of these results see PubChem BioAssay.
